# Screen size: about 5,500 compounds; about 2,000 (36%) were called active. Not shown: some 18% with an inconclusive outcome. Some of the results follow. Unmarked numbers belong to inactive results. Rule as the data show it: active = normalized growth mostly below about 0.91 (no sharp cut-off); inconclusive = no clear call, values can overlap the other calls; inactive = mostly above about 0.92.
# Assay: chemical genetic growth profiling, strain panel (AID 1159580);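 also: tested at 20 µM; growth read once vehicle control cultures reached saturation at 30 °C; 1 = growth at the plate median or of vehicle wells; lower values mean less growth of the strain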
# Settings: growth OD
structure (smiles),measurement,setting,value
O=C(O)CCCCC1CCSS1 (configuration not stated),normalized growth,"S. cerevisiae deletion strains, locus YJR075W, strain HOC1, hits give low values",1
same,normalized growth,"S. cerevisiae deletion strains, locus YKL009W, strain mrt4, hits give low values",0.978
same,normalized growth,"S. cerevisiae deletion strains, locus YKL068W, hits give low values",1.01
same,normalized growth,"S. cerevisiae deletion strains, locus YKL085W, strain MDH1 (second series), hits give low values",0.996
same,normalized growth,"S. cerevisiae deletion strains, locus YKL085W, strain MDH1, hits give low values",0.996
same,normalized growth,"S. cerevisiae deletion strains, locus YKL160W, strain elf1, hits give low values",0.988
same,normalized growth,"S. cerevisiae deletion strains, locus YKL190W, strain CNB1, hits give low values",0.989
same,normalized growth,"S. cerevisiae deletion strains, locus YKR001C, strain vps1, hits give low values",0.954
same,normalized growth,"S. cerevisiae deletion strains, locus YKR026C, strain gcn3, hits give low values",0.965
same,normalized growth,"S. cerevisiae deletion strains, locus YKR091W, strain srl3, hits give low values",0.982
same,normalized growth,"S. cerevisiae deletion strains, locus YLL001W, strain dnm1, hits give low values",0.95
same,normalized growth,"S. cerevisiae deletion strains, locus YLL026W, hits give low values",0.946
same,normalized growth,"S. cerevisiae deletion strains, locus YLL041C, strain sdh2, hits give low values",0.976
same,normalized growth,"S. cerevisiae deletion strains, locus YLR027C, strain aat2, hits give low values",0.973
same,normalized growth,"S. cerevisiae deletion strains, locus YLR039C, strain RIC1, hits give low values",0.943
same,normalized growth,"S. cerevisiae deletion strains, locus YLR058C, strain SHM2, hits give low values",0.968
same,normalized growth,"S. cerevisiae deletion strains, locus YLR102C, strain apc9, hits give low values",0.984
same,normalized growth,"S. cerevisiae deletion strains, locus YLR113W, strain HOG1, hits give low values",0.961
same,normalized growth,"S. cerevisiae deletion strains, locus YLR221C, strain rsa3, hits give low values",0.963
same,normalized growth,"S. cerevisiae deletion strains, locus YLR258W, strain gsy2, hits give low values",0.933
same,normalized growth,"S. cerevisiae deletion strains, locus YLR262C, strain YPT6 (second series), hits give low values",0.839 (active)
same,normalized growth,"S. cerevisiae deletion strains, locus YLR262C, strain YPT6, hits give low values",0.969
same,normalized growth,"S. cerevisiae deletion strains, locus YLR268W, strain sec22, hits give low values",1.06
same,normalized growth,"S. cerevisiae deletion strains, locus YLR320W, strain mms22, hits give low values",0.98
same,normalized growth,"S. cerevisiae deletion strains, locus YLR330W, strain CHS5, hits give low values",0.966
same,normalized growth,"S. cerevisiae deletion strains, locus YLR342W, strain FKS1 (second series), hits give low values",0.945
same,normalized growth,"S. cerevisiae deletion strains, locus YLR342W, strain FKS1, hits give low values",0.979
same,normalized growth,"S. cerevisiae deletion strains, locus YLR357W, strain rsc2, hits give low values",0.901
same,normalized growth,"S. cerevisiae deletion strains, locus YLR370C, strain arc18, hits give low values",0.986
same,normalized growth,"S. cerevisiae deletion strains, locus YLR371W, strain rom2, hits give low values",0.973
same,normalized growth,"S. cerevisiae deletion strains, locus YLR384C, strain iki3, hits give low values",0.977
same,normalized growth,"S. cerevisiae deletion strains, locus YLR418C, strain cdc73, hits give low values",0.979
same,normalized growth,"S. cerevisiae deletion strains, locus YML016C, strain PPZ1, hits give low values",0.982
same,normalized growth,"S. cerevisiae deletion strains, locus YML032C, strain rad52, hits give low values",0.993
same,normalized growth,"S. cerevisiae deletion strains, locus YML120C, strain ndi1, hits give low values",0.937
same,normalized growth,"S. cerevisiae deletion strains, locus YML124C, strain tub3, hits give low values",0.98
same,normalized growth,"S. cerevisiae deletion strains, locus YMR058W, strain fet3, hits give low values",0.968
same,normalized growth,"S. cerevisiae deletion strains, locus YMR078C, strain ctf18, hits give low values",0.979
same,normalized growth,"S. cerevisiae deletion strains, locus YMR125W, strain sto1, hits give low values",0.981
same,normalized growth,"S. cerevisiae deletion strains, locus YMR129W, hits give low values",0.937
same,normalized growth,"S. cerevisiae deletion strains, locus YMR205C, strain PFK2, hits give low values",0.921
same,normalized growth,"S. cerevisiae deletion strains, locus YMR223W, strain ubp8, hits give low values",0.948
same,normalized growth,"S. cerevisiae deletion strains, locus YMR231W, strain pep5, hits give low values",0.955
same,normalized growth,"S. cerevisiae deletion strains, locus YMR263W, strain SAP30, hits give low values",0.981
same,normalized growth,"S. cerevisiae deletion strains, locus YMR307W, strain GAS1, hits give low values",1.02
same,normalized growth,"S. cerevisiae deletion strains, locus YNL067W, strain RPL9B, hits give low values",1.01
same,normalized growth,"S. cerevisiae deletion strains, locus YNL071W, strain lat1, hits give low values",0.973
same,normalized growth,"S. cerevisiae deletion strains, locus YNL128W, strain TEP1, hits give low values",0.962
same,normalized growth,"S. cerevisiae deletion strains, locus YNL153C, strain GIM3, hits give low values",1
same,normalized growth,"S. cerevisiae deletion strains, locus YNL183C, strain NPR1, hits give low values",0.842
same,normalized growth,"S. cerevisiae deletion strains, locus YNL209W, strain ssb2, hits give low values",0.986
same,normalized growth,"S. cerevisiae deletion strains, locus YNL233W, strain BNI4, hits give low values",1.01
same,normalized growth,"S. cerevisiae deletion strains, locus YNL248C, strain rpa49, hits give low values",0.979
same,normalized growth,"S. cerevisiae deletion strains, locus YNL250W, strain rad50, hits give low values",0.979
same,normalized growth,"S. cerevisiae deletion strains, locus YNL271C, strain bni1, hits give low values",0.976
same,normalized growth,"S. cerevisiae deletion strains, locus YNL298W, strain CLA4, hits give low values",0.928
same,normalized growth,"S. cerevisiae deletion strains, locus YNL307C, strain MCK1, hits give low values",0.983
same,normalized growth,"S. cerevisiae deletion strains, locus YNL322C, strain KRE1 (second series), hits give low values",0.97
same,normalized growth,"S. cerevisiae deletion strains, locus YNL322C, strain KRE1, hits give low values",0.985
same,normalized growth,"S. cerevisiae deletion strains, locus YNR049C, strain mso1, hits give low values",0.97
same,normalized growth,"S. cerevisiae deletion strains, locus YNR052C, strain pop2, hits give low values",0.999
same,normalized growth,"S. cerevisiae deletion strains, locus YOL006C, strain TOP1, hits give low values",1.04
same,normalized growth,"S. cerevisiae deletion strains, locus YOL012C, strain htz1",0.885
same,normalized growth,"S. cerevisiae deletion strains, locus YOL147C, strain pex11, hits give low values",0.975
same,normalized growth,"S. cerevisiae deletion strains, locus YOR001W, strain rrp6, hits give low values",0.962
same,normalized growth,"S. cerevisiae deletion strains, locus YOR061W, strain CKA2, hits give low values",0.97
same,normalized growth,"S. cerevisiae deletion strains, locus YOR069W, strain VPS5, hits give low values",0.986
same,normalized growth,"S. cerevisiae deletion strains, locus YOR070C, strain gyp1, hits give low values",0.979
same,normalized growth,"S. cerevisiae deletion strains, locus YOR080W, strain dia2, hits give low values",0.962
same,normalized growth,"S. cerevisiae deletion strains, locus YOR083W, strain WHI5, hits give low values",0.989
same,normalized growth,"S. cerevisiae deletion strains, locus YOR106W, strain vam3, hits give low values",0.957
same,normalized growth,"S. cerevisiae deletion strains, locus YOR136W, strain idh2, hits give low values",0.969
same,normalized growth,"S. cerevisiae deletion strains, locus YOR144C, strain elg1, hits give low values",0.973
same,normalized growth,"S. cerevisiae deletion strains, locus YOR184W, strain ser1, hits give low values",0.973
same,normalized growth,"S. cerevisiae deletion strains, locus YOR231W, strain MKK1, hits give low values",0.892
same,normalized growth,"S. cerevisiae deletion strains, locus YOR265W, strain rbl2, hits give low values",0.973
same,normalized growth,"S. cerevisiae deletion strains, locus YOR270C, strain vph1, hits give low values",1.02
same,normalized growth,"S. cerevisiae deletion strains, locus YOR290C, strain snf2, hits give low values",0.91
same,normalized growth,"S. cerevisiae deletion strains, locus YOR316C, strain cot1, hits give low values",0.986
same,normalized growth,"S. cerevisiae deletion strains, locus YPL051W, strain arl3, hits give low values",0.981
same,normalized growth,"S. cerevisiae deletion strains, locus YPL055C, strain LGE1, hits give low values",1
same,normalized growth,"S. cerevisiae deletion strains, locus YPL078C, strain atp4, hits give low values",0.99
same,normalized growth,"S. cerevisiae deletion strains, locus YPL106C, strain sse1, hits give low values",0.965
same,normalized growth,"S. cerevisiae deletion strains, locus YPL240C, strain hsp82, hits give low values",0.97
same,normalized growth,"S. cerevisiae deletion strains, locus YPL241C, strain CIN2, hits give low values",0.98
same,normalized growth,"S. cerevisiae deletion strains, locus YPL256C, strain CLN2, hits give low values",0.94
same,normalized growth,"S. cerevisiae deletion strains, locus YPR119W, strain clb2, hits give low values",0.977
same,normalized growth,"S. cerevisiae deletion strains, locus YPR141C, strain kar3, hits give low values",0.985
same,normalized growth,"S. cerevisiae deletion strains, locus YPR163C, strain tif3, hits give low values",0.989
same,normalized growth,"S. cerevisiae deletion strains, locus YPR167C, strain met16, hits give low values",0.988
same,normalized growth,"S. cerevisiae deletion strains, strain wtn01, hits give low values",1
same,normalized growth,"S. cerevisiae strains, strain wild type, hits give low values",0.978

# Reference: PubChem BioAssay AID1159580 (chemical genetic matrix, 2015)
